Here are results for 8 compounds from PubChem BioAssay (NCI).

Among the test systems are HCT-15 colon; HT29 colon; SNB-75 CNS; SNB-19 CNS; U251 CNS; PC-3 prostate; SK-MEL-5 melanoma; UACC-62 melanoma; LOX IMVI melanoma; SK-MEL-28 melanoma; SK-MEL-2 melanoma; EKVX NSCLC; SN12C renal; TK-10 renal; ACHN renal; CAKI-1 renal; CCRF-CEM leukemia; MOLT-4 leukemia; UO-31 renal; A498 renal.
Assay in all cases: NCI-60 one-dose screen, 48 h (100 = growth as untreated, 0 = no growth, -100 = all killed)
Common to all, as to details: 10 µM unless noted

Compounds without any hit were thinned out: in the full panel of roughly 83,000, 20% have a hit.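 Testing used 96-well plates and a 48-hour single-concentration exposure. Example: -40 means 40% of the starting cells died.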 A number with no mark means an inactive call. The source made the active and inactive calls. The calls were made as follows: active = growth percent below 10; inactive = the rest.

`Cc1ccc(S(=O)(=O)Nc2ccc(Cl)cc2)cc1`: the growth was 107% in the test with HCT-15 colon; 112% in the test on HT29 colon; 82.7% with SNB-75 CNS; 96.9% with SNB-19 CNS; 96.4% in the test on U251 CNS; 87.2% with PC-3 prostate. The growth in the test with SK-MEL-5 melanoma was 106%; with UACC-62 melanoma, 77.2%; with LOX IMVI melanoma it was 95.1%; in the test with SK-MEL-28 melanoma, 97.2%; with SK-MEL-2 melanoma, 135%; in the test with EKVX NSCLC, 90.4%. Also, the growth is 94.3% with SN12C renal; 118% with TK-10 renal; 99.8% with ACHN renal; 82.3% in the test on CAKI-1 renal; 95.8% in the test on CCRF-CEM leukemia; 105% with MOLT-4 leukemia.
In the case of `O=C(Nc1ccc2cc3ccc(NC(=O)N4CCCCCC4)cc3nc2c1)N1CCCCCC1`, the growth with HCT-15 colon is -47.4% (active); with HT29 colon it was -36.2% (active); with SNB-75 CNS, -88.4% (active); with SNB-19 CNS, 1.3% (active); with U251 CNS it was -58.8% (active); in the test on PC-3 prostate, 5.93% (active). For the same compound, the growth in the test with SK-MEL-5 melanoma is -94.4% (active); in the test with UACC-62 melanoma it was -66.6% (active); with LOX IMVI melanoma it was -85% (active); in the test on SK-MEL-28 melanoma, -82.1% (active); in the test with SK-MEL-2 melanoma it was -69% (active); in the test with EKVX NSCLC, -41% (active). Further, the growth was -57.6% (active) in the test with SN12C renal; -62.3% (active) in the test on TK-10 renal; -93.6% (active) in the test with ACHN renal; -64.7% (active) with CAKI-1 renal; 8.09% (active) in the test on CCRF-CEM leukemia; -21.2% (active) in the test with MOLT-4 leukemia.
Regarding `Nc1nnc(C(=O)c2cnc3n(c2=O)CCCCC3)s1`, the growth in the test with HCT-15 colon is 102%; in the test on HT29 colon, 115%; in the test on SNB-75 CNS, 85.7%; with SNB-19 CNS, 102%; in the test on U251 CNS, 101%; with PC-3 prostate, 101%. Also, the growth in the test on SK-MEL-5 melanoma is 98.5%; in the test with UACC-62 melanoma, 93.3%; in the test with LOX IMVI melanoma, 89%; with SK-MEL-28 melanoma, 106%; in the test with SK-MEL-2 melanoma it was 112%; in the test with EKVX NSCLC, 98.8%. Besides, the growth was 86.3% with UO-31 renal; 102% in the test on TK-10 renal; 101% in the test with ACHN renal; 92.3% with CAKI-1 renal; 128% with CCRF-CEM leukemia; 97.1% in the test on MOLT-4 leukemia.
Take `CC(N)C(=O)NNc1n[nH]c(=S)n1N` (stereo unspecified): the growth in the test with HCT-15 colon is 93.9%; in the test on HT29 colon, 109%; in the test with SNB-75 CNS, 92.8%; with SNB-19 CNS, 99.1%; in the test on U251 CNS it was 103%; in the test on PC-3 prostate, 99.6%. Also, the growth in the test on SK-MEL-5 melanoma is 97.5%; with UACC-62 melanoma, 102%; in the test with LOX IMVI melanoma it was 98.5%; in the test with SK-MEL-28 melanoma it was 102%; with SK-MEL-2 melanoma it was 105%; in the test on EKVX NSCLC, 93.9%. The growth was 83% with UO-31 renal; 108% in the test on TK-10 renal; 108% in the test with ACHN renal; 93.9% in the test on CAKI-1 renal; 94.8% in the test on A498 renal; 102% in the test with CCRF-CEM leukemia. Moreover, in the test on MOLT-4 leukemia, the growth is 107%.
For the compound `Cc1ccc(C(c2c(O)c3cc(Br)ccc3[nH]c2=O)c2c(O)c3cc(Br)ccc3[nH]c2=O)cc1`, the growth with HCT-15 colon was 79.1%; with HT29 colon, 97.5%; with SNB-75 CNS, 83.7%; in the test with SNB-19 CNS, 93%; with U251 CNS it was 83.7%; in the test on PC-3 prostate, 75.5%. In addition, the growth is 73.3% in the test on SK-MEL-5 melanoma; 63.2% with UACC-62 melanoma; 84.1% in the test with LOX IMVI melanoma; 89.6% with SK-MEL-28 melanoma; 90.2% in the test on SK-MEL-2 melanoma; 71.2% in the test with EKVX NSCLC. The growth in the test with UO-31 renal is 59.5%; with TK-10 renal it was 106%; with ACHN renal, 73.5%; with CAKI-1 renal it was 76.5%; in the test with A498 renal, 79.6%; in the test on CCRF-CEM leukemia it was 80.3%. Moreover, the growth with MOLT-4 leukemia is 66.6%.
In the case of `CC(Oc1ccc(C(=O)NS(=O)(=O)C(C)(C)C)cc1C(F)(F)F)c1ccc(Oc2ccccc2)cn1` (stereo unspecified), the growth with HCT-15 colon was 41.5%; in the test on HT29 colon, 59.5%; with SNB-75 CNS it was 48.1%; with SNB-19 CNS, 63.8%; with U251 CNS, 58.1%; in the test with PC-3 prostate it was 93.8%. The growth is 45.1% in the test on SK-MEL-5 melanoma; 36.7% in the test with UACC-62 melanoma; 60.1% in the test on LOX IMVI melanoma; 61% in the test on SK-MEL-28 melanoma; 35.5% with SK-MEL-2 melanoma; 86.5% with EKVX NSCLC. For the same compound, the growth in the test on SN12C renal is 86.1%; in the test with ACHN renal, 89.4%; in the test on CAKI-1 renal, 40.8%; with CCRF-CEM leukemia, 74.1%; in the test with MOLT-4 leukemia it was 98.5%.
As to `Nc1cc(N)c2cccnc2c1O`, the growth is 83.7% in the test on HCT-15 colon; 87.4% in the test with HT29 colon; 104% with SNB-75 CNS; 64.2% in the test on SNB-19 CNS; 68.3% with U251 CNS; 80.7% in the test with PC-3 prostate. In addition, the growth in the test on SK-MEL-5 melanoma was 62.9%; in the test on UACC-62 melanoma, 43%; in the test with LOX IMVI melanoma, 42.3%; with SK-MEL-28 melanoma, 73.6%; with SK-MEL-2 melanoma it was 98.2%; in the test with EKVX NSCLC it was 83.2%. The growth in the test with UO-31 renal was 56.5%; in the test with TK-10 renal it was 86%; with ACHN renal it was 54.3%; in the test on CAKI-1 renal it was 35.3%; in the test on CCRF-CEM leukemia, 2.91% (active); in the test on MOLT-4 leukemia it was 5.9% (active).
With `C#CCn1cc(C=C2C(=O)NC(=S)NC2=O)c2cc(Cl)ccc21`, the growth in the test on HCT-15 colon is -23% (active); in the test on HT29 colon, 13.6%; in the test on SNB-75 CNS it was 43.9%; in the test with SNB-19 CNS, 13.2%; with U251 CNS, 3.31% (active); with PC-3 prostate it was 8.39% (active). Moreover, the growth in the test on SK-MEL-5 melanoma is 40.8%; in the test with UACC-62 melanoma, 1.1% (active); in the test on LOX IMVI melanoma, -46.1% (active); with SK-MEL-28 melanoma, -26.5% (active); with SK-MEL-2 melanoma it was 89.1%; in the test on EKVX NSCLC, 67.2%. The growth in the test on UO-31 renal was -73.4% (active); with TK-10 renal, 16.1%; in the test on ACHN renal, -25.2% (active); in the test with CAKI-1 renal it was 9.84% (active); with A498 renal it was -1.83% (active); in the test with CCRF-CEM leukemia, 0.645% (active). For the same compound, the growth in the test on MOLT-4 leukemia was 5.59% (active).
